Measured values reported in PubChem BioAssay (NCATS).
Records with an inconclusive call do not appear. A number with no mark means an inactive call. Active and inactive are the calls of the source. Calls follow the shape of the dose curve; as a rule, active = well fitted inhibition curve with a large enough effect; inconclusive = small, poorly fitted or top-dose-only effect; inactive = flat fitted curve, though single readings scatter. Where a SMILES comes first, the peptide text is derived from it. The star is where a group is joined. AMC = Cc1cc(=O)oc2cc(N*)ccc12; Cbz = O=C(OCc1ccccc1)*; Hexanoyl = CCCCCC(=O)*; PhAc = O=C(Cc1ccccc1)*

Legend:
CRL-7250 = normal cell line; test: Cytotoxic Profiling of Annotated Libraries Using Quantitative High-Throughput Screening (AID 1296008); conditions: Five cell lines viability, CellTiter-Glo ATP luminescence, 48-72 h; max response: active compounds read low; also: potency is read from the fitted curve at half-maximal effect; as to max response: % is scaled to controls: 0 for no effect and ±100 for the full control effect
Method in brief: (§1)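 Cells exposed to compounds for 48 or 72 hr at 37 degrees Celsius. Viability read as ATP-coupled luminescence with CellTiter-Glo after 10 min at room temperature.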

HEK293 = test: as above; conditions: Five cell lines viability, CellTiter-Glo ATP luminescence, 48-72 h; max response: active compounds read low
Method in brief: as §1

HaCat [1] = test: as above; conditions: Five cell lines viability, CellTiter-Glo ATP luminescence, 48-72 h; max response: active compounds read low
Method in brief: as §1

KB-3-1 = test: as above; conditions: Five cell lines viability, CellTiter-Glo ATP luminescence, 48-72 h; max response: active compounds read low
Method in brief: as §1

NIH3T3 = test: as above; conditions: Five cell lines viability, CellTiter-Glo ATP luminescence, 48-72 h; max response: active compounds read low
Method in brief: as §1

HACAT [2] = test: qHTS assay to identify novel small-molecules to repurpose for Merkel cell carcinoma treatment (AID 1296009); conditions: MCC and control cell lines, CellTiter-Glo viability, 72 h; at 44.8 µM (top of the series) unless noted
Method in brief: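 Cells were treated for 72 hr at 37 degree celsius with compounds in 8- or 11-point dose response. Viability was read by CellTiter-Glo luminescence, normalized to no-cell (cytotoxicity) and DMSO controls.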
Also: nearly all actives have a fitted effect of over 60% in size.

| Structure (SMILES) | max response (CRL-7250) | max response (HEK293) | outcome (HaCat [1]) | max response (KB-3-1) | outcome (NIH3T3) | outcome (HACAT [2]) | max response (NIH3T3) | outcome (CRL-7250) | Potency (HEK293) | outcome (KB-3-1) |
| --- | --- | --- | --- | --- | --- | --- | --- | --- | --- | --- |
| CC(C)(O)C1CC=C(C(=O)OC[C@H]2O[C@@H](OC(=O)C3=CCC(C(C)(C)O)CC3)[C@H](O)[C@@H](O)[C@@H]2O)CC1 (stereo partly drawn) | 3.51% | 1.77% | inactive | 9.42% | inactive | inactive [at 17.4 µM] | – | – | – | – |
| CC(=O)OCC1OC(OC2COC(OC3COC(OC4C(OC5C(CO)OC(OC6CCC7(C)C(CCC8(C)C7CC=C7C9CC(C)(C)CCC9(C(=O)OC9OC(CO)C(O)C(O)C9OC9OCC(OC%10OCC(O)(CO)C%10O)C(O)C9O)C(O)CC78C)C6(C)C)C(O)C5O)OCC(O)C4O)C(O)C3O)C(O)C2O)C(OC(=O)/C=C/c2ccccc2)C(O)C1OC(C)=O (stereo not drawn) | 2.77% | -18.2% | inactive | 4.45% | – | inactive [at 4.96 µM] | -0.042% | – | – | – |
| C=C1C(O)CCC2(C)CC3(OC)OC(=O)C(C)=C3CC12 (stereo not drawn) | – | 0.468% | inactive | 3.24% | inactive | inactive | – | inactive | – | – |
| C[C@H]1[C@H](C)C[C@@H](C(=O)O)C2CC[C@]3(C)C(=CC[C@@H]4[C@@]5(C)CC[C@H](O)C(C)(C)[C@@H]5CC[C@]43C)[C@@H]21 (stereo partly drawn) | -4.25% | – | inactive | 8.63% | inactive | inactive | – | – | 25.9 µM (active) | – |
| COc1ccc2c(c1)C=C1Cn3c-2c(C2CCCCC2)c2ccc(cc23)C(=O)NS(=O)(=O)N(C)CCOCCN(C)C1=O | -49.9% | -78% | inactive | -5.47% | – | inactive | -17.2% | – | – | – |
| CN(C)c1ccc(C2O[C@@H](c3ccccc3)C[C@H](c3ccccc3)O2)cc1 (stereo partly drawn) | – | -10.1% | inactive | – | – | inactive | 4.55% | inactive | – | inactive |
| C/C=C1\[C@H](O[C@@H]2O[C@H](CO)[C@@H](O)[C@H](O)[C@H]2O)OC=C(C(=O)OCCc2ccc(O)cc2)[C@H]1CC(=O)OCCc1ccc(O)cc1 | 0.139% | -2.9% | inactive | -0.75% | – | inactive [at 17.4 µM] | -3.77% | – | – | – |
| COC(=O)[C@H](c1ccccc1Cl)N1CCC2SC(=O)C=C2C1 (stereo partly drawn) | -4.86% | -11.7% | inactive | 7.5% | – | inactive | -12.1% | – | – | – |
| C=C1CCC[C@]2(C)CC[C@@](O)(C(=C)C(=O)O)C[C@@H]12 | -0.228% | -21.6% | inactive | -4.38% | – | inactive | -3.81% | – | – | – |
| COc1c2ccoc2nc2c(OC)c(O[C@@H]3O[C@@H](C)[C@H](O)[C@@H](O[C@@H]4O[C@H](CO)[C@@H](O)[C@H](O)[C@H]4O)[C@H]3OC(C)=O)ccc12 | 0.0337% | -0.274% | inactive | 9.99% | – | inactive [at 17.4 µM] | -1.67% | – | – | – |
| CCOC(=O)CNC(=O)[C@@H]1CCCN1C(=O)Cc1ccccc1 (PhAc-Pro-Gly-OEt) | -0.853% | 4.73% | inactive | 5.86% | – | inactive | -14.5% | – | – | – |
| CCC(C)C1NC(=O)C2C(C)CCN2C(=O)C(CC(O)CO)OC(=O)CCNC(=O)C(C)N(C)C(=O)C(C(C)C)N(C)C1=O (stereo not drawn) | -3.99% | -0.256% | inactive | 0.529% | inactive | inactive [at 17.4 µM] | – | – | – | – |
| Cc1[nH]c2ccccc2c1CC(=O)N[C@@H](Cc1ccccc1)C(=O)N(C)c1ccccc1 | -9.69% | -12.5% | inactive | – | – | inactive | -0.277% | – | – | inactive |
| C[C@H]1CC[C@@]2(OC1)O[C@H]1CC3C4CC[C@H]5C[C@@H](O)CC[C@]5(C)C4CC(=O)[C@]3(C)[C@H]1[C@@H]2C (stereo partly drawn) | 2.1% | -2.47% | inactive | – | – | inactive [at 17.4 µM] | 3.42% | – | – | inactive |
| CC(O)/C=C/C1(O)C(C)C(O)C(O[C@@H]2O[C@H](CO)[C@@H](O)[C@H](O)[C@H]2O)CC1(C)C (stereo partly drawn) | -7.69% | -15.2% | inactive | 0.447% | inactive | inactive [at 17.4 µM] | – | – | – | – |
| Cc1cc(=O)oc2cc(NC(=O)[C@H](CCC(=O)O)NC(=O)[C@H](CC(C)C)NC(=O)[C@H](CC(C)C)NC(=O)OCc3ccccc3)ccc12 (Cbz-Leu-Leu-Glu-{AMC}) | -3.16% | -3.22% | inactive | 3.3% | – | inactive | -20.3% | – | – | – |
| C=C1CCC(OC(C)=O)C2(C)CC3OC(=O)C(C)=C3CC12 (stereo not drawn) | -0.951% | -10.1% | inactive | 3.31% | – | inactive | -1.87% | – | – | – |

| Structure (SMILES) | max response (CRL-7250) | max response (HEK293) | outcome (HaCat [1]) | max response (KB-3-1) | outcome (NIH3T3) | outcome (HACAT [2]) | max response (NIH3T3) | outcome (CRL-7250) | Potency (HEK293) | outcome (KB-3-1) |
| --- | --- | --- | --- | --- | --- | --- | --- | --- | --- | --- |
| Cc1occc(=O)c1O[C@@H]1O[C@H](CO)[C@@H](O)[C@H](O)[C@H]1O | -1.36% | 2.23% | inactive | – | inactive | inactive | – | – | – | inactive |
| OC[C@@]1(O)CO[C@H](OC[C@H]2O[C@@H](OC(CCCCc3ccc(O)cc3)CCc3ccc(O)cc3)[C@H](O[C@H]3OC[C@](O)(CO)[C@H]3O)[C@@H](O)[C@@H]2O)[C@@H]1O (stereo partly drawn) | -11.2% | -13.7% | inactive | 2.31% | inactive | inactive [at 17.4 µM] | – | – | – | – |
| C/C=C1/[C@H](O[C@@H]2O[C@H](CO)[C@@H](O)[C@H](O)[C@H]2O)OC=C(C(=O)OC)[C@H]1CC(=O)OCCc1ccc(O)c(O)c1 | -12.9% | -8.69% | inactive | 4.42% | inactive | inactive [at 17.4 µM] | – | – | – | – |
| OC[C@H]1O[C@@H](OCCc2ccccc2)[C@H](O[C@@H]2OC[C@@H](O)[C@H](O)[C@H]2O)[C@@H](O)[C@@H]1O | – | 4.26% | inactive | 9.19% | inactive | inactive [at 17.4 µM] | – | inactive | – | – |
| O=C(C1OC1/C=C/c1ccc2c(c1)OCO2)N1CCCCC1 (stereo not drawn) | 3.99% | -7.74% | inactive | 5.97% | – | inactive | -1.01% | – | – | – |
| COC(=O)C1=CO[C@@H](O[C@@H]2O[C@H](CO)[C@@H](O)[C@H](O)[C@H]2O)[C@H]2[C@@H]1C=C[C@]21C=C([C@H](C)OC(=O)/C=C/c2ccc(O[C@@H]3O[C@H](CO)[C@@H](O)[C@H](O)[C@H]3O)cc2)C(=O)O1 | -2.8% | 4.82% | inactive | 9.99% | inactive | inactive [at 17.4 µM] | – | – | – | – |
| COc1cc(C)c(C(=O)NC2C(C)OC(OC3CCC(C)C4C3C=C(C)C3/C(C)=C\CC/C(C)=C/C5(C)C=C(C(=O)O)C(C)CC56OC(=O)/C(=C(\O)C34C)C6=O)C(O)C2(C)O)c(O)c1 (stereo not drawn) | -0.565% | -0.938% | inactive | -0.929% | inactive | inactive [at 9.27 µM] | – | – | – | – |
| CCCCCC(=O)N1CCC[C@H]1C(=O)N[C@@H](Cc1ccc(O)cc1)C(=O)OC (Hexanoyl-Pro-Tyr-OMe) | 1.02% | 4.39% | inactive | -0.528% | – | inactive | -4.54% | – | – | – |
| COC(=O)C(CC1(O)c2ccccc2N2C(=O)C(C)(C)N(O)C21)n1cnc2ccccc2c1=O (stereo not drawn) | – | 3.97% | inactive | 0.0146% | – | inactive [at 17.4 µM] | 2.61% | inactive | – | – |
| COc1ccc(C(=O)CC(=O)O)c2c1C=CC(C)(C)O2 | – | -7.49% | inactive | 7.77% | – | inactive | -1.38% | inactive | – | – |
| COC1OC(OC)C(O)(CCC2(C)C(C)CCC3(C)C2CC(O)C(O)C32CO2)C1O (stereo not drawn) | -2.11% | 1.57% | inactive | 5.15% | inactive | inactive [at 17.4 µM] | – | – | – | – |
| O=C(c1c2ccccc2cc2ccccc12)N1CCC(N2CCC[C@@H](C(=O)N3CCOCC3)C2)CC1 | 2.01% | -10.6% | inactive | – | – | inactive | -3.13% | – | – | inactive |
| C=CCC/C=C/C#CCCCCCCCC[C@H]1C(=O)O[C@H](C)[C@@H]1O | 0.985% | -11.8% | inactive | -1.24% | – | inactive | 0.0642% | – | – | – |
| CC(O)C(O)/C=C/C=C/C(=O)O[C@@H]1C=C(C(=O)O)[C@](O)(CO)[C@@]2(C)CCCC(C)(C)[C@H]12 (stereo partly drawn) | -15.6% | -10.2% | inactive | 4.17% | inactive | inactive [at 17.4 µM] | – | – | – | – |
| CC1(C)CC[C@]2(C(=O)O)CC[C@]3(C)C(=CCC4[C@@]5(C)C[C@H](O)[C@H](O[C@@H]6O[C@H](CO)[C@@H](O)[C@H](O)[C@H]6O)[C@@](C)(CO)C5[C@H](O)C[C@]43C)[C@@H]2C1 (stereo partly drawn) | 3.07% | 0.861% | inactive | 3.96% | inactive | inactive [at 17.4 µM] | – | – | – | – |
| C/C=C(\C)C(=O)OC1C2(O)CC3=C4CC(=O)OC(c5ccoc5)C4(C)CCC3C(C)(C2=O)C(C(OC(C)=O)C(=O)OC)C1(C)C (stereo not drawn) | – | -2.36% | inactive | -3.65% | – | inactive [at 17.4 µM] | 1.4% | inactive | – | – |
